# Measured values reported in PubChem BioAssay (NCI).
# “And” between values parts separate entries of the source, which are not always exact repeats. Identical values can stand only once. About 83,000 compounds went through this panel and 20% of them were active in at least one assay; those are over-represented in the sample as a whole.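 Interpretation: 100, growth as untreated; towards 0, rising growth inhibition; 0, no net growth; 0 to -100, cell death. Compounds scoring below 10 were considered active.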 A number with no mark means an inactive call. The source made the active and inactive calls.
# Test system: HL-60(TB) leukemia
# Test: NCI-60 one-dose screen, 48 h (100 = growth as untreated, 0 = no growth, -100 = all killed)
# Details: 10 µM unless noted
row,Compound,growth
1,CSc1ccc(SC2c3ccc(C)cc3Oc3nc(N)c(C#N)c(N)c32)cc1 (centres undefined),-52% (active)
2,O=C(CCc1nnc(Cn2cnc3nc[nH]c3c2=O)o1)c1nc2ncccc2[nH]1,99.9%
3,CS(=O)(=O)C1=CN(CCO)C(=O)N2CCCN=C12,109%
4,O=C(O)C1CCCN1C(=O)OCc1ccccc1 (centres undefined),102%
5,Cc1cc(Nc2ccc(Cl)c(Cl)c2)nc(N)n1,62.7%
6,CN[C@]12CC3(C=CC(=O)C=C3)O[C@@]1(Cc1ccc(OC)cc1)N(C)C(=O)N2,-3.53% (active)
7,O=C(Nc1ccc(-n2cc(-c3ccncc3)c(-c3ccc(O)c(Cl)c3)n2)cc1)Nc1ccc(Cl)c(C(F)(F)F)c1,-4.77% (active)
8,CCN(CC)C(=O)C1CCN(C(=O)c2ccccc2)CC1,89.3%
9,N#Cc1c(-c2ccccc2)cc(-c2ccccc2)n(CCCC(=O)Nc2ccccc2N)c1=O,21.5%
10,Cc1c(C2=NNC(c3ccc4c(c3)OCO4)C2)[n+]([O-])c2ccccc2[n+]1[O-] (centres undefined),90.5%
11,Nc1nc(Cl)c2ncn(Cc3cc4c(cc3I)OCO4)c2n1,52.3%
12,COC(C(=O)[C@@H](O)[C@@H](C)O)[C@@H]1Cc2cc3cc(O[C@H]4C[C@@H](O[C@H]5C[C@@H](O)[C@H](O)C(C)O5)[C@H](O)C(C)O4)c(C)c(O)c3c(O)c2C(=O)[C@H]1O[C@H]1C[C@@H](O[C@H]2C[C@@H](O[C@H]3C[C@@H](O)[C@H](OC)C(C)O3)[C@@H](O)C(C)O2)[C@H](O)C(C)O1 (some centres undefined),-5.47% (active)
13,COc1cc(-n2cc(-c3cc(O)c(C/C=C(\C)CCC=C(C)C)c(O)c3)nn2)cc2c1O[C@]1(C)CC[C@@H](O)C(C)(C)[C@H]1C2,-13.9% (active)
14,Nc1c(C(=O)Nc2ccccc2)sc2nc3c(cc12)C(O)CCC3 (centres undefined),-8.34% (active)
15,CCOC(=O)c1c(C)c2c(n1C)CSc1cc(C(=O)c3ccccc3)c(=O)[nH]c1-2,74.7% [100 µM]
16,N#CC1=C(c2ccc(Br)cc2)NC(SCC(=O)c2ccc(Br)cc2)NC1=O (centres undefined),96%
17,CC(=O)Nc1ccc(CC[C@H]2CCC/C=C/[C@@H]3C[C@H](O)C[C@H]3[C@H](O)/C=C/C(=O)O2)cc1,-9.6% (active)
18,CC(C)=NNc1ccc([N+](=O)[O-])cc1[N+](=O)[O-],57.5%
19,COc1ccc(C2CC(c3cccs3)=NN2c2ccc(S(=O)(=O)NC(=O)Nc3ccc(C)cc3)cc2)cc1 (centres undefined),126%
20,O=C1/C(=C\c2cn(C(=O)c3ccc(Cl)cc3)c3ccccc23)c2ccccc2N1c1c(Cl)cccc1Cl,103%

row,Compound,growth
1,C=CCc1cc(C(C)=O)cc(OC)c1O,71.1%
2,CCCCCCCCCCCCCCCCCCOP(=O)([O-])OC1CC[N+](C)(C)CC1,-22.6% (active) and -37.1% (active)
3,Cc1ccc2c(c1)Sc1c(ccc3ccccc13)N2,44.9%
4,O=c1[nH]c(=O)n(C2OC(CO)C(O)C2O)cc1I (centres undefined),77.5% and 86.6%
5,Cc1c(C(=O)NO)sc2ncnc(Nc3ccc(NC(=S)Nc4ccccc4)cc3)c12,103%
6,O=C(CI)NC1Oc2ccccc2-c2oc(=O)c(-c3ccccc3)cc21 (centres undefined),-39.3% (active)
7,CN1CC[C@@H](c2c(O)cc(O)c3c(=O)cc(-c4ccccc4Cl)oc23)[C@@H](O)C1,-29.1% (active)
8,Nc1ccc(-c2cc3c(Nc4ccc(OCc5cccc(F)c5)c(Cl)c4)ncnc3s2)cc1,48.3%
9,NC1=NCc2nc3ccccc3c(=O)n2C1,90.9%
10,COc1ccc(-c2c(-c3nc4ccc(N5CCOCC5)cc4[nH]3)[nH]c(C)c2C(C)=O)cc1,4.22% (active)
11,COC(=O)c1cc(-c2cccs2)c(C#N)c(N)c1C#N,108%
12,Cc1cc(OCc2ccc(C(F)(F)F)cc2)c2c(c1)C(=O)C=C(NCCN1CCCC1)C2=O,96.6%
13,COc1c(B(O)O)cccc1-c1nc2ccc3[nH]ncc3c2c2c1CCC2,61.6%
14,CC(C)=C1C=C2CC[C@@H]3[C@](C)(CCC[C@@]3(C)C(=O)O)[C@H]2CC1,105%
15,Cc1ccc(C(C)C)cc1C(=O)C[n+]1ccccc1,115%
16,C[n+]1c(/C=C/c2c[nH]c3ccccc23)ccc2ccccc21,73.9%
17,COc1cc(-c2nn(-c3cccc(NC(=O)CN4CCOCC4)c3)cc2-c2cccnc2)ccc1Cl,84%
18,CN1CCN(c2ccc3nc(-c4ccc(OCCCCN5CCN(CCCCN6C(=O)c7cccc8cccc(c78)C6=O)CC5)cc4)[nH]c3c2)CC1,16.6%
19,CCCCCCCCCCCCCCCC(N)c1ccccc1 (centres undefined),-14.3% (active)
